This is a sample that favours compounds with a hit; in the whole collection about 2.9% have one here.
A549 viability: A549 cytotoxicity, counter-screen for Nrf2 inhibitors; 390,000 compounds, 0.16% hits; AID 504648; A549 ARE-Fluc cells, CellTiter-Fluor viability, 18-24 h; Potency, µM (top dose mostly 46 µM), inactives show top-dose activity change, negative = cytotoxicity, actives largely listed as inhibitors; note: % is set by controls: 0 for no effect and ±100 for the full control effect
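A549 ARE_Fluc cells in 5% FBS OPTI-MEM were exposed to compounds in concentration-response for 18-24 h at 37 deg C. Viability was read by CellTiter-Fluor fluorescence (Ex 405/Em 525) after 30 min, before the luciferase read.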
Nrf2 inh: blocks Nrf2 signaling; A549 ARE-Fluc reporter, luciferase luminescence, 18-24 h; 360,000 compounds, 2.1% hits; Potency, µM (series often up to 46 µM), for the others: at the top dose activity change, negative = inhibition, actives largely listed as inhibitors; note: % is set by controls: 0 for no effect and ±100 for the full control effect; nearly all actives have a fitted effect of over 60% in size
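A549 ARE_Fluc cells (5000/well, 5% FBS OPTI-MEM) pre-incubated 2 h, then treated with compounds 18-24 h at 37C/5% CO2 in concentration-response. CellTiter-Fluor viability read first; BugLite luciferase luminescence after 15 min at room temperature gives Nrf2 activity.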
Nrf2 ARE act: activators of Nrf2 (ARE) signaling. AREc32 ARE-luciferase reporter (MCF7-derived line), luminescence, 24 h. Potency, µM (top dose mostly 46.1 µM), for inactives: at the highest dose activation, most hits filed as activators. 410,000 compounds, 0.31% hits. AID 624171; note: % of control where 0% means no effect; nearly all actives have a fitted effect of over 65% in size
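Luminescent ARE reporter assay in AREc32_Fluc cells: overnight plating at 37 deg C, 24 hr compound incubation, Steady-Glo added, 30 min RT before reading.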
ATXN viability: cell viability loss in ATXN counter-screen; AID 651635; Potency, µM (top dose mostly 56.7 µM), actives largely listed as cytotoxic; S2 cells (HEK-293 line with an ATXN2-luciferase reporter) viability, CellTiter-Fluor protease fluorescence, 24 h; 400,000 compounds, 0.49% hits; note: nearly all actives have a fitted effect of over 40% in size
ATXN2 expr inh: ATXN2 expression inhibition | 360,000 compounds, 0.72% hits | HEK-293 ATXN2-luciferase reporter, luminescence, 24 h | Potency, µM (doses to about 57 µM), inactives show top-dose activity change, negative = inhibition, hits mostly inhibitors; note: % is set by controls: 0 for no effect and ±100 for the full control effect; nearly all actives have a fitted effect of over 55% in size
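ATXN2-luciferase reporter cells (luciferase flanked by upstream and downstream ATXN2 gene portions) were treated 24 h at 37 °C with compounds at up to 57 uM. SteadyGlo luminescence gave expression; GF-AFC fluorescence gave viability.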
* marks the source's active call; other numbers are inactive results; i = inactive; u = inconclusive; x = not tested or not shown; [ ] = remark or other dose. Calls come from the whole dose curve; as a rule, active = well fitted curve in the direction sought with a large enough effect; inconclusive = small, poorly fitted or top-dose-only effect, or another doubt; inactive = no such curve, though single readings can be large; an effect the other way counts as inactive or inconclusive. Potency is the fitted concentration of half-maximal effect.

SMILES	A549 viability	Nrf2 inh	Nrf2 ARE act	ATXN viability	ATXN2 expr inh
O=C(COc1ccccc1C(=O)Nc1ccccc1)c1ccc(Br)cc1	u	21µM*	0%	i	x
Nc1nc2ccccc2n1/N=C/c1ccc([N+](=O)[O-])s1	u	15µM*	6%	i	u
CC(C)Sc1nc(-c2ccccc2)cc(=O)[nH]1	2%	-12%	4%	i	2%
CCOC(=O)C1CCN(C(=O)COc2ccc(Cl)cc2)CC1	1%	8%	0%	i	-3%
CCC(C)COC(c1ccccc1)(c1ccccc1)C(Oc1nc(C)cc(C)n1)C(=O)O (stereo unspecified)	-17%	u	-1%	i	-13%
Cc1cccc(NC(=O)CSc2nc3ccc(N4C(=O)c5ccccc5C4=O)cc3s2)c1C	u	21µM*	0%	u	-24%
CC(=O)Nc1ccc(N=C(C2=C(O)c3ccccc3C2=O)c2ccccc2)cc1	21µM*	21µM*	10%	u	x
Cc1c(N2C(=O)/C(=C\c3ccc(N(C)C)cc3)N(C)C2=S)c(=O)n(-c2ccccc2)n1C	15µM*	-9%	0%	u	2%
COc1ccc(C(CNC(=O)c2ccc(F)cc2)N2CCCC2)cc1 (stereo unspecified)	0%	4%	3%	x	x
CCOc1ccc2nc(NC(=O)c3ccccn3)sc2c1	u	u	6%	u	25µM*
CO[C@H]1C=CO[C@@]2(C)Oc3c(C)c(O)c4c(O)c(c(C=NN5CCN(C)CC5)c(O)c4c3C2=O)NC(=O)C(C)=CC=C[C@H](C)[C@H](O)[C@@H](C)[C@@H](O)[C@@H](C)[C@H](OC(C)=O)[C@H]1C	x	x	x	x	0%[18.9 µM]
CC(C)CC(NC(=O)c1ccc(Cl)cc1)C(=O)OCC(=O)c1ccc2c(c1)NC(=O)CO2 (stereo unspecified)	21µM*	16µM*	0%	22µM*	25µM*
CCn1cc(C(=O)OCC(=O)OC2CC(C)CCC2C(C)C)c(=O)c2ccc(C)nc21 (stereo unspecified)	u	21µM*	0%	i	-2%
O=C(c1cc(COc2ccc3ncccc3c2)on1)N1CCCC(O)C1 (stereo unspecified)	-7%	u	3%	i	-1%
Cc1ccn2c(Nc3ccccc3)c(-c3ccccn3)nc2c1	u	26µM*	0%	i	u
O=C(Nc1ccc2c(c1)Cc1ccccc1-2)c1ccncc1	-5%	-2%	4%	i	14%
O=S(=O)(c1ccc(Cl)cc1)N1CCN(Cc2cccnc2)CC1	1%	-21%	0%	i	-7%
CC(=O)Nc1ccccc1N(CC(O)Cn1c2ccccc2c2ccccc21)S(=O)(=O)c1ccc(C)cc1 (stereo unspecified)	-22%	26µM*	0%	i	u
COc1cc(OC)c(NC(=O)c2ccccc2F)cc1Cl	0%	-3%	10%	i	x
O=C1CCC(C(=O)OCC(=O)Nc2ccc(SC(F)F)cc2)=NN1	x	x	0%	i	x
COc1cccc(C(=O)Nc2sc3c(c2C(=O)O)CCCC3)c1	u	5.8µM*	0%	i	15%
Cc1ccc(C(=O)NC(=S)/C=C2\N(C)c3ccccc3C2(C)C)cc1	u	18µM*	0%	u	u
CCOC(=O)N1CCN(C(=O)c2ccc(SC)cc2OC)CC1	0%	12µM*	0%	i	x
Cc1ccc(C#N)c(SCCN2CCCCC2)n1	-6%	5%	-1%	i	-7%
CCOc1ccc(/C=C/[N+](=O)[O-])c2ccccc12	u	26µM*	9%	u	25µM*

From PubChem
